Experiment [1] has as its system HCC1937. Kind of experiment: relative cell viability, compound + RSL3, vs DMSO (fraction of DMSO control); higher = less growth inhibition. The note with it: 72 h.
For experiment [2], the system named is MDA-MB-231. The experiment is described as above. The settings on record: 72 h.

Structures can show the parent of a compound that is named as a salt.
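Further: breast cancer cell viability read out with the CCK-8 kit after co-treatment of each compound with the ferroptosis inducer RSL3.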

On to `O=C(O)CN(CC(=O)O)c1ccccc1OCCOc1ccccc1N(CC(=O)O)CC(=O)O` + COC(=O)c1ccc([C@H]2c3[nH]c4ccccc4c3C[C@H](C(=O)OC)N2C(=O)CCl)cc1 [RSL3], for which the relative cell viability in experiment [1] amounted to 0.308; in experiment [2] it was 0.581.
`Cc1ccc(/C=C2\SC(=S)N(CCCCCC(=O)Nc3ccc(C(=O)O)c(O)c3)C2=O)cc1` + COC(=O)c1ccc([C@H]2c3[nH]c4ccccc4c3C[C@H](C(=O)OC)N2C(=O)CCl)cc1 [RSL3]: the values for the relative cell viability in experiment [1] and in experiment [2] were 0.632 and 0.577, respectively.
On to `CC(C)C1=CC2=CC[C@@H]3[C@](C)(CCC[C@@]3(C)C(=O)O)[C@H]2CC1` [Abietic Acid] + COC(=O)c1ccc([C@H]2c3[nH]c4ccccc4c3C[C@H](C(=O)OC)N2C(=O)CCl)cc1 [RSL3], for which the results for the relative cell viability in experiment [1] and in experiment [2] were 0.586 and 0.699, respectively.
For `N[C@@H](Cc1c[nH]cn1)C(=O)O` [histidine] + COC(=O)c1ccc([C@H]2c3[nH]c4ccccc4c3C[C@H](C(=O)OC)N2C(=O)CCl)cc1 [RSL3], the relative cell viability in experiment [1] is 0.622; in experiment [2], 0.673.
The matching figures for `Nn1nnc2ccccc21` [1-Aminobenzotriazole] + COC(=O)c1ccc([C@H]2c3[nH]c4ccccc4c3C[C@H](C(=O)OC)N2C(=O)CCl)cc1 [RSL3]: 0.528 and 0.758.
The matching figures for `O=c1oc2ccccc2cc1O` [3-Hydroxycoumarin] + COC(=O)c1ccc([C@H]2c3[nH]c4ccccc4c3C[C@H](C(=O)OC)N2C(=O)CCl)cc1 [RSL3]: 0.587 and 0.682.
On the same counts, the results for `CC[C@@H]1/C=C(\C)C[C@H](C)C[C@H](OC)[C@H]2O[C@@](O)(C(=O)C(=O)N3CCCC[C@H]3C(=O)O[C@H](/C(C)=C/[C@@H]3CC[C@@H](O)[C@H](OC)C3)[C@H](C)[C@@H](O)CC1=O)[C@H](C)C[C@@H]2OC` [Ascomycin] + COC(=O)c1ccc([C@H]2c3[nH]c4ccccc4c3C[C@H](C(=O)OC)N2C(=O)CCl)cc1 [RSL3] are 0.1 and 0.236.
On to `CC(C)Cc1ccc([C@H](C)C(=O)O)cc1` [Dexibuprofen] + COC(=O)c1ccc([C@H]2c3[nH]c4ccccc4c3C[C@H](C(=O)OC)N2C(=O)CCl)cc1 [RSL3], for which the relative cell viability came to 1.03 in experiment [1] and 0.606 in experiment [2].
For the compound `CC1=C[C@]2(O)O[C@@]3(CC2=C(C)C)[C@@H](C)CC[C@@H]13` [Curcumenol] + COC(=O)c1ccc([C@H]2c3[nH]c4ccccc4c3C[C@H](C(=O)OC)N2C(=O)CCl)cc1 [RSL3], the relative cell viability worked out at 0.369 in experiment [1] and 0.517 in experiment [2].
The matching figures for `CC1=C(C)C(=O)C(C(CCCCCC(=O)O)c2ccccc2)=C(C)C1=O` (stereo unspecified) [Seratrodast] + COC(=O)c1ccc([C@H]2c3[nH]c4ccccc4c3C[C@H](C(=O)OC)N2C(=O)CCl)cc1 [RSL3]: 0.948 and 0.578.
The matching figures for `Cc1nc(-c2nc(-c3ccc(OC(F)(F)F)cc3)no2)nn1Cc1cccc(N2CCC(S(C)(=O)=O)CC2)c1` + COC(=O)c1ccc([C@H]2c3[nH]c4ccccc4c3C[C@H](C(=O)OC)N2C(=O)CCl)cc1 [RSL3]: 0.417 and 0.559.
In the case of `COc1ccc(Nc2ccn(-c3ccccc3)n2)cc1` + COC(=O)c1ccc([C@H]2c3[nH]c4ccccc4c3C[C@H](C(=O)OC)N2C(=O)CCl)cc1 [RSL3], the relative cell viability came to 0.425 in experiment [1] and 0.839 in experiment [2].
Regarding `CC(C)c1nc(N(C)S(C)(=O)=O)nc(-c2ccc(F)cc2)c1/C=C/[C@@H](O)C[C@@H](O)CC(=O)O` [Rosuvastatin] + COC(=O)c1ccc([C@H]2c3[nH]c4ccccc4c3C[C@H](C(=O)OC)N2C(=O)CCl)cc1 [RSL3], the relative cell viability in experiment [1] was 0.54; in experiment [2], 0.527.
The matching figures for `Cc1c2c(=O)n(-c3ccccc3Cl)[nH]c2cc(=O)n1Cc1ccccn1` + COC(=O)c1ccc([C@H]2c3[nH]c4ccccc4c3C[C@H](C(=O)OC)N2C(=O)CCl)cc1 [RSL3]: 0.452 and 0.626.
The matching figures for `N#Cc1ccc(Oc2cccc(NC(=O)Nc3ccc(Cl)c(C(F)(F)F)c3)c2)cc1` + COC(=O)c1ccc([C@H]2c3[nH]c4ccccc4c3C[C@H](C(=O)OC)N2C(=O)CCl)cc1 [RSL3]: 0.0959 and 0.216.
The matching figures for `COc1cccc(CNc2ccc(S(=O)(=O)Nc3nc4ccccc4s3)cc2)c1O` + COC(=O)c1ccc([C@H]2c3[nH]c4ccccc4c3C[C@H](C(=O)OC)N2C(=O)CCl)cc1 [RSL3]: 0.583 and 0.657.
Consider `CC(=O)Nc1nc(C)c(S(=O)(=O)Nc2ccc(C(O)(C(F)(F)F)C(F)(F)F)cc2)s1` + COC(=O)c1ccc([C@H]2c3[nH]c4ccccc4c3C[C@H](C(=O)OC)N2C(=O)CCl)cc1 [RSL3], for which the relative cell viability is 0.484 in experiment [1] and 0.952 in experiment [2].
On the same counts, the results for `O=C(Nc1ccncc1)c1cc([N+](=O)[O-])ccc1Cl` + COC(=O)c1ccc([C@H]2c3[nH]c4ccccc4c3C[C@H](C(=O)OC)N2C(=O)CCl)cc1 [RSL3] are 0.297 and 0.438.
On the same counts, the results for `O=C(NN1CCCCC1)c1nn(-c2ccc(Cl)cc2Cl)c(-c2ccc(C#Cc3ccc(C(F)(F)F)cc3)s2)c1CNS(=O)(=O)N1CCCC1` + COC(=O)c1ccc([C@H]2c3[nH]c4ccccc4c3C[C@H](C(=O)OC)N2C(=O)CCl)cc1 [RSL3] are 0.75 and 0.345.
The matching figures for `CCCc1c(OCCCOc2ccc(OCC(=O)O)cc2)ccc(C(C)=O)c1O` + COC(=O)c1ccc([C@H]2c3[nH]c4ccccc4c3C[C@H](C(=O)OC)N2C(=O)CCl)cc1 [RSL3]: 0.556 and 0.757.
Consider `CC[C@H](C)C(=O)O[C@H]1C[C@H](O)C=C2C=C[C@H](C)[C@H](CC[C@@H](O)C[C@@H](O)CC(=O)O)[C@H]21` [Pravastatin sodium] + COC(=O)c1ccc([C@H]2c3[nH]c4ccccc4c3C[C@H](C(=O)OC)N2C(=O)CCl)cc1 [RSL3], for which the results for the relative cell viability in experiment [1] and in experiment [2] were 0.77 and 0.606, respectively.
On the same counts, the results for `O=C(CC(C(=O)O)c1c[nH]c2ccccc12)c1ccc(F)cc1F` (stereo unspecified) [Mitochonic acid 5] + COC(=O)c1ccc([C@H]2c3[nH]c4ccccc4c3C[C@H](C(=O)OC)N2C(=O)CCl)cc1 [RSL3] are 0.636 and 0.769.
On the same counts, the results for `CC(C)n1c(/C=C/C(O)CC(O)CC(=O)O)c(-c2ccc(F)cc2)c2ccccc21` (stereo unspecified) [Fluvastatin sodium salt] + COC(=O)c1ccc([C@H]2c3[nH]c4ccccc4c3C[C@H](C(=O)OC)N2C(=O)CCl)cc1 [RSL3] are 0.504 and 0.547.

Values taken from the supplement of paper PMC9492666.
